Screens: PubChem BioAssay, National Center for Advancing Translational Sciences (NCATS)
ALOX12 inh: Primary qHTS assay for inhibitors of human arachidonate 12S-lipoxygenase (ALOX12): Round 2. 580,000 compounds, 1.1% hits. Potency, µM (highest dose often 108 µM), without a hit: at the highest dose activity change, negative = inhibition, most hits filed as inhibitors. AID 1671190, 2021. purified 12hLO, xylenol orange hydroperoxide absorbance. Polyunsaturated fatty acid lipoxygenase ALOX12 (Homo sapiens), P18054; further: potency means the concentration at half of the fitted maximal effect
Target sequence (P18054 whole entry, looked up): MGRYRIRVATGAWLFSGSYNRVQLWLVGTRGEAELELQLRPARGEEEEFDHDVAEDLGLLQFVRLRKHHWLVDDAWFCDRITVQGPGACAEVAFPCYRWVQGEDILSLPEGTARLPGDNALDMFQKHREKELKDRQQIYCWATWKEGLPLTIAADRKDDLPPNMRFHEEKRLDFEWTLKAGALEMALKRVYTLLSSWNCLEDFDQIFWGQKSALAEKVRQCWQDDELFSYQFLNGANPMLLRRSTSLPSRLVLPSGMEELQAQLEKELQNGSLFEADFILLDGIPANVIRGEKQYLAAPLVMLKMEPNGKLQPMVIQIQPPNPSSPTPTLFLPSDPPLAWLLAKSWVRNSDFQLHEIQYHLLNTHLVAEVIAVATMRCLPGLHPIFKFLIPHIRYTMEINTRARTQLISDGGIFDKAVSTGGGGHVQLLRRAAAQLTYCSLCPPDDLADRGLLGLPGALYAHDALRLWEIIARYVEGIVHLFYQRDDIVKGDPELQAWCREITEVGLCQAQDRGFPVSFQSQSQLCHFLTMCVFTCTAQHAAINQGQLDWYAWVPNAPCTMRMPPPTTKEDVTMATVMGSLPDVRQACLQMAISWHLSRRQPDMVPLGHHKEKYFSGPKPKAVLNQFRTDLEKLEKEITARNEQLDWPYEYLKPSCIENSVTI
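Hydroperoxide product was detected by ferrous iron/xylenol orange as the 573 to 405 nm absorbance ratio. Arachidonic acid at 40 uM (final) was turned over for 30 min at room temperature by 150 nM human 12hLO, pH 7.0 Hepes buffer, after 15 min compound preincubation.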
TDP1 cell noCPT: qHTS for Inhibitors of human tyrosyl-DNA phosphodiesterase 1 (TDP1): qHTS in cells in absence of CPT | AID 686978, 2013 | DT40 Tdp1-/- hTDP1 cells, no CPT, ATP luminescence, 48 h | 420,000 compounds, 15% hits | Potency, µM (highest dose often 46.2 µM), for inactives: at the top dose activity change, negative = growth inhibition, most hits filed as inhibitors; further: potency means the concentration at half of the fitted maximal effect; nearly all actives have a fitted effect of over 55% in size
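Compound effects on proliferation are scored in DT40 Tdp1-/-;hTDP1 cells in the absence of CPT. ATP levels (CellTiter-Glo luminescence) are recorded after a ≥48 hr, 37 °C incubation.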
HT1080-NT tox: qHTS for induction of synthetic lethality in tumor cells producing 2HG: qHTS for the HT-1080-NT fibrosarcoma cell line. HT-1080-NT fibrosarcoma viability, CellTiter-Glo ATP luminescence, 48 h. Potency, µM (series often up to 46.1 µM), for the others: at the top dose activity, negative = less viability, usual class: cytotoxic. 360,000 compounds, 1.6% hits. AID 686970, 2013;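 further: NT is the 2HG producing partner of a matched IDH1 knockdown line; potency means the concentration at half of the fitted maximal effect; 0% = DMSO-treated cells and -100% = media-only wells without cells; nearly all actives have a fitted effect of over 55% in size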
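Read-out is CellTiter-Glo luminescence after 10 minutes at room temperature, following 48 hours' compound treatment of HT-1080-NT cells (750 cells/well, RPMI, 5% FBS, 37 degrees C).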
HT1080 IDH1KD tx: qHTS for induction of synthetic lethality in tumor cells producing 2HG: qHTS for the HT-1080-IDH1KD cell line; HT-1080 IDH1 knockdown viability, ATP luminescence, 48 h; Potency, µM (series often up to 46.1 µM), for the others: top-dose activity, negative = toxicity, most hits filed as cytotoxic; 360,000 compounds, 2% hits; AID 686971, 2013;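 further: potency means the concentration at half of the fitted maximal effect; 0% = DMSO wells and -100% = cell-free medium wells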
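Knockdown cells (IDH1KD HT-1080) received compounds 2 h after plating at 750 cells/well and were kept 48 h at 37 °C in 5% FBS RPMI. A CellTiter-Glo luminescence read gave % activity for curve fitting.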
DT40 TDP1 CPT: qHTS for Inhibitors of human tyrosyl-DNA phosphodiesterase 1 (TDP1): qHTS in cells in presence of CPT; chicken DT40 Tdp1-/-;hTDP1 cells + 20 nM CPT, ATP luminescence, 48 h; Potency, µM (top dose mostly 46.2 µM), inactives show at the highest dose activity change, negative = growth inhibition, usual class: inhibitors; 420,000 compounds, 12% hits; AID 686979, 2013; further: potency means the concentration at half of the fitted maximal effect; nearly all actives have a fitted effect of over 55% in size
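Chicken DT40 Tdp1-/- cells stably complemented with human TDP1 were seeded at 400 cells/well in medium containing 20 nM camptothecin, exposed to pin-transferred compounds, and grown at 37 °C for at least 48 hr. Viability was read as ATP luminescence.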
IL-1B inflam inh: qHTS for Inhibitors of Inflammasome Signaling: IL-1-beta AlphaLISA Primary Screen; THP-1 LPS/ATP IL-1B secretion, AlphaLISA, 16 h; hits give low values; activity change, % at 57.5 µM; 360,000 compounds, 4.7% hits; AID 743279, 2014; in the data active means activity change below about -50%; inconclusive means mostly about -30% to -49%
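Secreted IL-1B measured by AlphaLISA bead assay after 16 h compound exposure of THP-1 cells; compounds (final up to 57.5 uM) added 1 h before LPS (250 ng/mL) and ATP (1.25 mM) stimulation; lower signal means less secretion.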
The depositor's hits bear a star; ? = inconclusive; nt = no result given; [ ] = another dose, or the depositor's remark. The full list was thinned out, with hits kept by preference. Unless noted, the call rests on the fitted dose curve; in most records, active means well fitted curve in the direction sought with a large enough effect; inconclusive means small, poorly fitted or top-dose-only effect, or another doubt; inactive means no such curve, though single readings can be large; an effect the other way counts as inactive or inconclusive. Unless noted, on the % scale 0 is the no-effect control and ±100 the full control effect.

SMILES | ALOX12 inh | TDP1 cell noCPT | HT1080-NT tox | HT1080 IDH1KD tx | DT40 TDP1 CPT | IL-1B inflam inh
O=C(C[n+]1csc2ccccc21)c1cccc([N+](=O)[O-])c1 | nt | 10µM* | nt | nt | 11µM* | nt
COc1ccc(NC(=O)c2nc(-c3ccccc3)oc2C)c(OC)c1 | 23% | nt | nt | nt | nt | nt
Cc1ccc(Nc2c(-c3ccccn3)nc3cc(C)ccn23)cc1 | ? | 2.9µM* | 5.8µM* | 5.8µM* | 4.6µM* | -100*
Cc1cn2nc(C(=O)N3CCC(NC(=O)c4ccc[nH]4)CC3)cc2c(=O)[nH]1 | 21% | nt | nt | nt | nt | nt
COc1ccc(-c2c(C#N)c(N)n(N)c(=O)c2C#N)cc1Cl | 10% | ? | -12% | -3% | 8% | -13
CCOC(=O)Cc1nnc2c(Nc3ccc(Cl)cc3)nc3nonc3n12 | ? | ? | ? | 9.2µM* | ? | 25
Cc1cc(O)c(C(C)C)cc1N=Cc1ccccc1[N+](=O)[O-] | ? | 3.3µM* | ? | 16µM* | 5.2µM* | -15
Cc1ccc(S(=O)(=O)N2CCCN(C(=O)CN3CCOCC3)C2c2ccccc2)cc1 (stereo not drawn) | -2% | nt | nt | nt | nt | nt
CCOc1ccc2nc(SC3CC(=O)N(c4ccc(C)cc4)C3=O)sc2c1 (stereo not drawn) | -1% | 4.6µM* | -3% | ? | 4.6µM* | 15
C[C@@H]1ON(C)[C@H]2C[C@H]3c4[nH]c5ccc(-c6ccc7c(c6)OCO7)cc5c4CCN3C(=O)[C@@H]12 | ? | 9.2µM* | ? | ? | 13µM* | 0
O=C(NCCN1CCN(c2cccc(Cl)c2)CC1)c1ccc(CSc2nc3ccncc3[nH]2)cc1 | 8% | ? | ? | ? | ? | -63*
CC1=C(C#N)C(c2cn(-c3ccccc3)nc2-c2cccs2)C(C#N)=C(C)N1 | 14% | -24% | ? | ? | -18% | -90*
C=C1CCN([C@@H](CC(C)C)C(=O)NCc2ccc(Cl)c(Cl)c2)S(=O)(=O)c2ccccc21 | -10% | 16µM* | ? | -12% | ? | -2
COc1ccc(-c2nc(CC3CCN(C(=O)c4cc(C)n(C)n4)C3)no2)cc1 (stereo not drawn) | 35% | nt | nt | nt | nt | nt
CCn1cc(CN(CCOC)Cc2cccs2)ccc1=O | 56% | nt | nt | nt | nt | nt
Cc1ccc(NC(=O)C2CCN(S(=O)(=O)c3cccs3)CC2)cc1 | 0% | ? | -7% | -19% | ? | -26
Cc1ccc(C(=O)CN2/C(=C(\O)c3ccccc3)C(=O)c3ccccc3S2(=O)=O)c(C)c1 | nt | 16µM* | ? | ? | 12µM* | 9
Cc1ccc(NC(=O)c2cnn(-c3ccccc3)c2C)cc1 | 0% | ? | 0% | -4% | -43% | ?
CC1CCCCC1NC(=O)CCC1CCCO1 (stereo not drawn) | 12% | nt | nt | nt | nt | nt
N#Cc1ccccc1S(=O)(=O)N1CCN(c2nc(-c3cccs3)nc3ccccc23)CC1 | nt | 7.9µM* | 14% | 15% | 16µM* | nt
Cc1cc(C)c(C#N)c(SCc2nnc(-c3ccccc3[N+](=O)[O-])o2)n1 | -1% | 21µM* | ? | -22% | 26µM* | -2
O=c1c2ccsc2ncn1Cc1ccc(Cl)cc1 | 145% | 18µM* | -12% | -7% | ? | -2
O=C1c2ccc3c4c(ccc(c24)C(=O)N1CCCCO)C(=O)N(CCCCO)C3=O | -4% | 2.6µM* | 23µM* | 12µM* | 2.1µM* | -72*
Cc1ccc(C)c(S(=O)(=O)Nc2nc3ccccc3nc2Nc2ccc(C(=O)O)cc2)c1 | -27% | nt | nt | nt | nt | nt
CC(=O)Nc1ccc(Nc2cc(C)nc3c(-c4ccc(Cl)cc4)c(C)nn23)cc1 | -14% | ? | ? | ? | ? | ?
SMILES | ALOX12 inh | TDP1 cell noCPT | HT1080-NT tox | HT1080 IDH1KD tx | DT40 TDP1 CPT | IL-1B inflam inh
CN(C)CCOc1ccc(-c2c(-c3ccccc3)sc3ccccc23)cc1 | -13% | 6.5µM* | ? | ? | 10µM* | ?
CC(=O)c1ccc(OCc2cccc(C(N)=O)c2)cc1 | 4% | nt | nt | nt | nt | nt
CCOc1ccc(NC(=O)Nc2nc(SCC)ns2)cc1 | 1% | ? | -26% | -19% | ? | 10
Cc1nn(-c2ccccc2)c(N)c1N=Nc1ccc2ccccc2c1 | -13% | ? | -9% | -9% | -8% | -1
O=C(c1ccccc1)c1sc(N2CCOCC2)nc1-c1ccccc1 | -11% | ? | 3% | -11% | ? | ?
Cc1cc2c(cc1C)CSC(c1c(O)ccc3ccccc13)SC2 | -32% | ? | 23µM* | ? | ? | -78*
Cc1cc(C)c2[nH]c(C(=O)O)cc2c1 | -7% | nt | nt | nt | nt | nt
CCN1CCN(c2ncc(C(=O)OC)c3ccccc23)CC1 | -27% | nt | nt | nt | nt | nt
CCc1ccc(NC(=O)COC(=O)C2(c3ccc(Cl)cc3)CCCC2)cc1 | -18% | 21µM* | -6% | -17% | 21µM* | 9
O=C(CN1CCN(c2cnn(-c3ccccc3)c(=O)c2Cl)CC1)Nc1ccc2ccccc2c1 | -32% | nt | nt | nt | nt | nt
COc1ccccc1C(=O)Nc1cccc(NC(=O)c2ccccc2C)c1 | 0% | ? | 8% | -12% | ? | -70*
CCCCn1nnnc1C(c1ccccc1)N1CCN(c2cccc(C(F)(F)F)n2)CC1 (stereo not drawn) | 9% | ? | -9% | -7% | ? | -7
CN(C)c1ccc(S(=O)(=O)N(C)C)cc1NC(=O)Cc1cccc2ccccc12 | 9% | ? | -1% | -18% | ? | -52*
O=C(Nc1ccccc1-c1ccccc1)c1cccc(F)c1 | -13% | nt | nt | nt | nt | nt
COc1cc(/C=C/C(=O)NC(=O)c2ccccc2O)ccc1O | nt | -7% | -1% | 4% | 3% | -5
CCOC(=O)c1sc2nc(C)nc(NCCc3ccccn3)c2c1C | -26% | 21µM* | 15% | 4% | 21µM* | -55*
Cc1cnnn1-c1ccc(C(=O)CCl)cc1 | ? | 2.6µM* | 1% | 1% | 2.3µM* | -109*
CC(C)(C)OC(=O)N1CCC(c2c(C(=O)NCCc3ccccc3)cnn2-c2ccc(F)cc2)CC1 | 1% | 16µM* | nt | nt | ? | nt
COc1ccc(CCNC(=O)Cn2nc3n(c2=O)CCCCC3)cc1OC | 19% | nt | nt | nt | nt | nt
